According to ChEMBL document CHEMBL3988442, “University of Dundee, Small-Polar-MMV Screening Library” (2021):

These compounds were tested against AMP-activated protein kinase, AMPK (Homo sapiens) (UniProt P54646+O43741+P54619+Q9UGJ0+Q9Y478+Q13131+Q9UGI9) (assay: AMP-dependent Kinase enzyme assay. An in vitro enzyme assay that detects ADP turnover that is directly proportional to AMPK activity. This uses naive AMPK that is activated during the assay with MK-8722). Conditions: 30 µM.
Format: functional
Parameters: scale not given: direction of the effect not stated beside the values

Structure (SMILES)	Percent Effect [%]
CCC(CN1CCCC1)n1cncc1-c1cnn(-c2ccc(F)cc2)c1 (stereo not given)	12.9
O=C(CCc1nc(-c2cccnc2)no1)NCC1CCN(C2CC2)C1 (stereo not given)	-2.6
CCC1(CC)CC(=O)N(CC(O)c2cccc(Br)c2)C1=O (stereo not given)	17.2
CN(C)c1nc(N)nc(CN2CCC(c3ccccc3)CC2)n1	-6.86
CC(C)CC(=O)N1Cc2ccccc2CC1C(=O)Nc1nncs1 (stereo not given)	-25.1
Cc1cccc(-c2nccnc2C2CCCN(C)C2)c1 (stereo not given)	11.8
O=C(NCc1ccon1)Nc1cc(F)ccc1N1CCCCC1	5.82
CN1CC(c2ccccc2)CC2(CCN(Cc3ncc[nH]3)CC2)C1 (stereo not given)	-6.61
NC(=O)CC1CCCN(c2cncc(SCc3ccccc3)n2)C1 (stereo not given)	25.3
Cc1ccc(-c2cc(C(=O)N(C)Cc3noc4c3CCCC4)[nH]n2)o1	4.24
Cc1cc(C)n(C2CN(c3nc(N)nc4c3CCCC4)C2)n1	-1.57
CCc1noc(CN2CCN(C(=O)OC(C)(C)C)C(C)C2)n1 (stereo not given)	6.06
Cc1nc(C2CCCN2CCOCC2CC2)no1 (stereo not given)	-0.854
CC(=O)N1CCC(c2ncc(C(=O)Nc3ccc(F)cc3)c(C)n2)CC1	-4.39
COc1cccc(CN(C)C(C)C(=O)Nc2nc(C)c(C)s2)c1 (stereo not given)	5.13
CCc1nc(CCNc2ncccn2)sc1C	-7.35
Cc1ccccc1Cn1cnc2oc(C)c(C(=O)O)c2c1=O	9.55
Cc1noc(C)c1C(=O)N(C)C(C)c1ccc(S(C)(=O)=O)cc1 (stereo not given)	-2.19
Cc1cc(N2CCOC(c3ccc(N(C)C)cn3)C2)nc(N)n1 (stereo not given)	7.96
COc1cc(CNC(=O)COC2CCCCC2)ccc1O	-0.805

Structure (SMILES)	Percent Effect [%]
COCCOc1ccc(F)cc1NCc1nc2ccccc2n1C	8.68
Cc1cc(N2CCC3(CCCN(CCO)C3=O)C2)nc2cc(Cl)ccc12 (stereo not given)	10
O=c1c(CN2CCOCC2)coc2ccc(Cl)cc12	-2.73
O=C(CC1=CSC2=NCCN12)N1CCCC(CCc2cccc(F)c2)C1 (stereo not given)	13.4
OCCOCCNCC1(c2ccc(F)cc2)CCOC1 (stereo not given)	-5.55
CC(C)c1cc(C2CCN(C(=O)Cn3cnc4ccccc43)CC2)[nH]n1	10.5
CCN(CC)S(=O)(=O)c1cc(Br)ccc1OC	-4.57
N[C@H]1CN(C(=O)c2ccc3[nH]c(=O)c(=O)[nH]c3c2)C[C@@H]1c1ccccc1	3.24
CC(C)C(CCO)NC(=O)Nc1ccc(-c2csnn2)cc1 (stereo not given)	13.2
O=S(=O)(NCc1ccnc(-n2ccnc2)c1)c1cncc(F)c1	-5.49
O=C(CCNCc1cccc2c1OCCCO2)NC1CCCC1	-8.82
CNC(=O)Cc1ccccc1NC(=O)N[C@H]1c2ccccc2C[C@H]1O	0.934
CCCS(=O)(=O)N1CCCN(CCCOC)CC1	11.7
C[C@@H]1CN(S(=O)(=O)N2CCCC2)CC[C@@]1(O)C1CCOCC1	-5.74
CCOCCC(=O)Nc1cccc(Cl)c1COC	-0.185
Cc1cc2n(n1)CC(CNCc1cc(C)on1)CN2 (stereo not given)	-6.26
N#CCCn1cnc2c(Br)cccc2c1=O	-5.95
Cc1ccccc1SCC(=O)NC1CCC(O)CC1 (stereo not given)	0.736
CS(=O)(=O)c1ccccc1NC(=O)N[C@@H]1c2ccccc2C[C@@H]1O	6.87
Cc1cccc(C(C)C)c1NC(=O)NCCN(C(C)C)C(C)C	15.2
